Shown are actives, neighbours in structure and some others; about 2.2% of the full set was active somewhere.
S2 tox: Viability Counterscreen for Primary qHTS for Inhibitors of ATXN expression; S2 cells (HEK-293 line with an ATXN2-luciferase reporter) viability, CellTiter-Fluor protease fluorescence, 24 h; Potency, µM (doses to about 56.7 µM), hits mostly cytotoxic; actives 0.49% (n = 400,000); AID 651635, 2014; note: potency is the fitted concentration of half-maximal effect; nearly all actives have a fitted effect of over 40% in size
IDH1 R132H inh: qHTS for Inhibitors of mutant isocitrate dehydrogenase 1 (IDH1): qHTS; Isocitrate dehydrogenase [NADP] cytoplasmic (Homo sapiens), O75874; IDH1-R132H enzyme, NADPH consumption, diaphorase/resazurin fluorescence; Potency, µM (top dose mostly 76.6 µM), inactives show at the top dose activity change, negative = inhibition, hits mostly inhibitors; actives 0.093% (n = 390,000); note: potency is the fitted concentration of half-maximal effect; % is set by controls: 0 for no effect and ±100 for the full control effect; nearly all actives have a fitted effect of over 65% in size
Target sequence (O75874 whole entry R132H, stated change not applied): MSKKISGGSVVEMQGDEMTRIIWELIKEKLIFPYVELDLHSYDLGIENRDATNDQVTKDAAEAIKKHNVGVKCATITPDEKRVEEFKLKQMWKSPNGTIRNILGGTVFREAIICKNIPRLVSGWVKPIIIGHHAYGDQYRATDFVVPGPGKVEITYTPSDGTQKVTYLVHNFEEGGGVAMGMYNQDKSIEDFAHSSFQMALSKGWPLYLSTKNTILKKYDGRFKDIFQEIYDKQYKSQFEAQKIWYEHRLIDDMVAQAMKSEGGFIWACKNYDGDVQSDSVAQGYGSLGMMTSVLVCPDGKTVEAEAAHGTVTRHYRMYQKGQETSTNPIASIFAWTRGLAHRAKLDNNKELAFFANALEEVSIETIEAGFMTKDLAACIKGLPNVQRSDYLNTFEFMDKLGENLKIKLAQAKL
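IDH1-R132H (0.5 ug/mL dispensed) in pH 7.5 Tris buffer was preincubated 30 min with compound, then given a substrate mix of 0.016 mM NADPH and 2 mM alpha-KG for 80 min at room temperature; remaining NADPH was read by diaphorase/resazurin fluorescence.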
ATXN2 expr inh: Primary qHTS for Inhibitors of ATXN expression | HEK-293 ATXN2-luciferase reporter, luminescence, 24 h | Potency, µM (titrated, usually from 57 µM), without a hit: top-dose activity change, negative = inhibition, most hits filed as inhibitors | actives 0.72% (n = 360,000) | AID 1745845, 2022; note: potency is the fitted concentration of half-maximal effect; % is set by controls: 0 for no effect and ±100 for the full control effect; nearly all actives have a fitted effect of over 55% in size
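qHTS (up to 57 uM final) was run with 24 h compound exposure of reporter cells at 37 °C. Each well was multiplexed: SteadyGlo luminescence measured ATXN2-luciferase expression after a fluorogenic Gly-Phe-AFC viability readout (25 uM final).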
LDHA block: qHTS assay for inhibitors of human lactate dehydrogenase; purified LDHA, NADH/diaphorase-resazurin fluorescence; active compounds read low; AID 1347041, 2019; activity change, % (values are at about 110 or 230 µM); actives 0.15% (n = 480,000); L-lactate dehydrogenase A chain (Homo sapiens), P00338; in the data active = activity change below about -30%; inconclusive = mostly about -25% to -30%;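 note: plate controls were DMSO wells for no effect and wells without enzyme for full effect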
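Human LDH5 (2 nM) was incubated with 0.06 mM NADH and 0.2 mM pyruvate for 5 min at room temperature in Tris pH 7.4. Remaining NADH was coupled through diaphorase/resazurin, and resorufin fluorescence was read at 0 and 20 min.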
TGFb inhibitor: qHTS for Inhibitors of TGF-b. HepG2 CAGA-GFP TGF-b/SMAD3 reporter, GFP fluorescence, 18 h; TGF-beta stimulated, 500 pg/mL final. Potency, µM (series often up to 46.1 µM), for the others: at the highest dose activity, negative = inhibition, usual class: inhibitors. actives 1.2% (n = 410,000). AID 588855, 2011; note: potency is the fitted concentration of half-maximal effect; % is set by controls: 0 for no effect and ±100 for the full control effect; nearly all actives have a fitted effect of over 65% in size
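HEPG2 CAGA-GFP reporter cells (1000/well, DMEM with 1% FBS) received compounds, then recombinant TGF-beta at 500 pg/mL final for 18 hours at 37 degrees C. Per-cell GFP summed per well was normalised to unstimulated and stimulated DMSO controls before curve fitting.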
HepG2 viability: qHTS for Inhibitors of TGF-b: Cytotox Counterscreen | Potency, µM (top dose mostly 46.1 µM), without a hit: at the highest dose activity change, negative = cytotoxicity, hits mostly cytotoxic | AID 588856, 2011 | HepG2 CAGA-GFP viability, ATP luminescence, 18 h | actives 0.76% (n = 410,000); note: potency is the fitted concentration of half-maximal effect
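HepG2 CAGA-GFP cells (1000/well, DMEM with 1% FBS) received compound, then TGF-beta at 500 pg/mL final, and were incubated 18 hours at 37 degrees C. Viability was read by CellTiter-Glo luminescence. Media-only wells were set as complete cell-killing and DMSO as no toxicity.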
An asterisk follows results filed as active; i = inactive; ? = inconclusive; · = no result shown; ! = not active in a repeat; [ ] = another dose, or the depositor's remark. Unless noted, calls come from the whole dose curve; as a rule, active = well fitted curve in the direction sought with a large enough effect; inconclusive = small, poorly fitted or top-dose-only effect, or another doubt; inactive = no such curve, though single readings can be large; an effect the other way counts as inactive or inconclusive.

SMILES	S2 tox	IDH1 R132H inh	ATXN2 expr inh	LDHA block	TGFb inhibitor	HepG2 viability
CCCCCCCCCC[n+]1ccc(/C=C/c2c(C)[nH]c3ccccc23)c2ccccc21	·	·	·	·	2.5µM*	3.2µM*
C=C1CCN(C(Cc2ccccc2)C(=O)N2CCOCC2)S(=O)(=O)c2ccccc21 (centres undefined)	·	·	·	·	0%	5%
CNC(CC(=O)c1ccc([N+](=O)[O-])cc1)C(Cl)(Cl)Cl (centres undefined)	28µM*	5%	25µM*	20	3.2µM*	10µM*
CCCCCCN1C[C@@H](n2cc(COC(=O)c3ccccc3)nn2)[C@H](O)C[C@@H]1c1ccc(Cl)cc1	32µM*	2%	?	-4	17%	1%
Cc1cc(C(=O)N(Cc2ccccn2)C2CC2)sc1C	·	·	·	-8	·	·
C=CC[C@@H](CC(=O)N(CCO)Cc1ccccc1)C(=O)NC[C@H](OC(=O)[C@@H](CC=C)Cc1ccc(F)cc1)c1ccccc1	20µM*	14%	?	4	?	-91%
COC(=O)c1ccccc1NC(=O)c1nc(S(=O)(=O)Cc2cccc(C)c2)ncc1Cl	·	-20%	·	-7	-3%	4%
COc1cc(C2NC(=O)c3ccccc3O2)cc(OC)c1OC (centres undefined)	i	4%	16%	0	5%	-3%
CCS(=O)(=O)c1ccc(-c2csc(-c3ccc(Cl)cc3)n2)c(Cl)c1Cl	i	4%	4%	0	-35%	-1%
Cc1ccc(S(=O)(=O)NCC(=O)OCCOc2cccc(Cl)c2)cc1	i	5%	3%	3	-16%	-5%
CC(C)(C)NC(=O)CN(C(=O)Cn1nnc(-c2ccc(Cl)cc2)n1)C1CCN(Cc2ccccc2)CC1	?	-2%	-16%	-3	16µM*	18µM*
O=c1cc(-c2ccccc2)cc(-c2ccccc2)n1O	16µM*	2%	14µM*	-2	?	-8%
Cc1[nH]c2ccccc2c1/C=C/C(=O)c1ccncc1	·	-2%	-19%	0	13%	-18%
NC(=O)c1ccccc1OCC(=O)N1CCCc2ccccc21	i	-6%	17%	-2	15%	-5%
CCOC(=O)c1cc(OC)c2cccc(CN3CCCC(C)(C(=O)NCCOC)C3)c2c1 (centres undefined)	20µM*	·	?	9	-27%	-48%
Cc1cc(C(=O)Nc2ccon2)ccc1[N+](=O)[O-]	i	3%	-2%	-13	-10%	-12%
C[C@H](CO)N1C[C@H](C)[C@H](CN(C)C(=O)CCC(F)(F)F)OCc2cnnn2CCCC1=O	i	0%	-5%	-10	1%	2%
N#Cc1ccc(Nc2nc(-c3ccccc3)c(C(=O)c3ccccc3)s2)cc1	?	·	?	-3	?	11µM*
O=C(Nc1ccccc1Cl)c1cc(C2CCCN(S(=O)(=O)c3cccs3)C2)on1 (centres undefined)	i	·	-12%	-4	?	11µM*
COc1ccc(/C=N/NC(=O)Cn2c(Cc3ccc(OC)c(OC)c3)nc3ccccc32)cc1OC	i	5%	14%	0	0%	2%
NC(=O)Nc1ccc(C(=O)Nc2cccc3cccnc23)cc1	·	·	·	-15	·	·
CCC(Sc1nc(C)cc(C)n1)C(=O)NC1=NN=C(c2ccc(C)cc2)CS1 (centres undefined)	?	46µM*	-28%	-4	?	-31%
COc1cc(C2c3cc4c(cc3C(OC3OC5COC(c6cccs6)OC5C(O)C3O)C3COC(=O)C23)OCO4)cc(OC)c1O (centres undefined)	?	-6%	0.32µM*	-1	23%	-17%
Cc1c(C(=O)N2CCCCC2)oc2ccc(S(=O)(=O)N3CC(C)CC(C)C3)cc12 (centres undefined)	i	2%	?	-1	11µM*	-31%
COC(=O)c1[nH]c2ccc(Br)cc2c1NC(=O)CN1CCN(C2CCCCC2)CC1	35µM*	5%	18µM*	-8	?	-117%
SMILES	S2 tox	IDH1 R132H inh	ATXN2 expr inh	LDHA block	TGFb inhibitor	HepG2 viability
CSc1nc2c([nH]1)c(=S)n(C)c(=O)n2C	i	4%	-14%	5	13µM*	-37%
CCCC[n+]1ccn(C2=C([O-])c3ccccc3C(=O)/C2=N\S(=O)(=O)c2ccc(Cl)cc2)c1	?	12%	?	11	10µM*	11µM*
CCCCCc1ccc(OCCOCCn2c[n+](C)c3ccccc32)c(CCCCC)c1	18µM*	6%	·	0	?	-113%
Cn1cccc1/C=C1\SC(=Nc2ccc(O)cc2)NC1=O	?	-2%	·	-5	?	-33%
COc1ccc(C(=O)Nc2ccc(C)cn2)c(OC)c1	i	10%	3.2µM*	-8	4%	-36%
COc1ccc(CN2CCC(N(CCc3ccccc3)Cc3ccccc3)CC2)c(OC)c1	?	6%	?	-16	?	-49%
OC(COC(c1ccc(Cl)cc1)c1ccc(Cl)cc1)CN1CCN(c2ccccn2)CC1 (centres undefined)	i	2%	?	-4	?	14µM*
COc1ccc(CNCCC(c2ccc(F)cc2)c2ccc(OC)cc2)cc1 (centres undefined)	i	0%	-14%	7	?	-97%
CN1CCN(c2cc(N3CCN(C(=O)c4ccco4)CC3)c3c4c(onc24)-c2ccccc2C3=O)CC1	i	8%	·	11	-8%	-52%
Oc1ccccc1N=N/C(=N/Nc1ccccc1O)c1ccccc1	i	-6%[38.3 µM]	13%	0	14%	-3%
Cc1cc(OCC(=O)Nc2cc(-c3nc4ccccc4[nH]3)ccc2C)ccc1Cl	·	·	·	-4	·	11µM*
CC1CN(CC(O)COC(c2ccc(Cl)cc2)c2ccc(Cl)cc2)CC(C)O1 (centres undefined)	?	3%	?	1	?	16µM*
O=C(Nc1ccc(F)cc1F)c1cccc(C(=O)Nc2ccc(F)cc2F)n1	4.5µM*	6%	2.5µM*	-13	-8%	-25%
CC1CCc2nc(NC(=O)Cc3ccc(Cl)cc3)sc2C1 (centres undefined)	i	-10%	16%	-1	16µM*	-47%
CC(=O)Nc1ccc(SC[C@H](C)CN2CC[C@H](C(C)(C)C)CCC2=O)cc1	28µM*	-3%	?	0	?	-26%
COc1ccc(CNC(=O)CNC(C)c2ccc(F)cc2)cc1 (centres undefined)	i	0%	0%	-17	-3%	8%
Cc1cc(C)n2nc(-c3cccnc3)nc2n1	i	3%	6%	-1	?	2%
CCOc1cc(/C=C2\CN(CC)C/C(=C\c3ccc(O)c(OCC)c3)C2=O)ccc1O	?	2%	?	9	5.6µM*	8.9µM*

Source: PubChem BioAssay
